The values below come from PubChem BioAssay (NCATS).

Structures are written as SMILES. Records with an inconclusive call do not appear. Active and inactive are the calls of the source. Unless noted, how the calls were made is not given here.

Assay [1] is described as follows: qHTS profiling of the MIPE4 collection as inhibitors of Plasmodium falciparum (3D7) proliferation (AID 743344).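 Further: scaled between DMSO vehicle wells and 0.29 µM artemisinin as full inhibition.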 As to conditions: P. falciparum 3D7 in erythrocytes, SYBR Green DNA fluorescence, 72 h; at 28.5 µM unless noted. Put shortly:
(§1)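 Erythrocytes infected with P. falciparum (0.3% parasitemia, 2.5% hematocrit) incubated with compounds 72 h at 37 C, 5% CO2. Lysis with saponin/Triton buffer containing SYBR Green I, overnight at room temperature in the dark; DNA fluorescence (485/535 nm) normalised to 0.29 uM artemisinin and DMSO.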

A short description of assay [2]: qHTS profiling of the MIPE4 collection as inhibitors of Plasmodium falciparum (DD2) proliferation (AID 743345). As to conditions: P. falciparum Dd2 in erythrocytes, SYBR Green DNA, 72 h; at 28.5 µM unless noted. Put shortly:
as §1

Assay [3] in a line: qHTS profiling of the MIPE4 collection as inhibitors of Plasmodium falciparum (DD2) proliferation (Rep 2) (AID 743346). The following applies: P. falciparum Dd2 in erythrocytes, SYBR Green DNA, 72 h; at 28.5 µM unless noted. Put shortly: as §1
Assay [4] is described as follows: High-throughput drug toxicity screening in the BPDCN cell line Gen2.2 (AID 1224824).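 Further: cells exposed to compounds for 48 h before reading.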 The following applies: Gen2.2 BPDCN cells; at 45.8 µM (top of the series) unless noted. Put shortly:
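Gen2.2 cells, 500 per well in phenol red-free RPMI with 10% FBS, exposed to compounds 48 h at 37 C, 5% CO2; viability by CellTiter-Glo luminescence. Percent activity scaled to DMSO (100%) and 9.2 uM bortezomib final (0%).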

Assay [5] is described as follows: High-throughput drug toxicity screening in the BPDCN cell line Cal-1 (AID 1224825). The following applies: Cal-1 BPDCN cell viability, qHTS; at 45.8 µM (top of the series) unless noted. Put shortly: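 Exponentially growing Cal-1 cells, 500 per well in phenol red-free RPMI with 10% FBS, were exposed to compounds for 48 h at 37 °C, 5% CO2. Viability was read by CellTiter-Glo luminescence and normalised to DMSO (100%) and 9.2 uM bortezomib (0%).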
(In general: In qHTS, concentration-response curves come from the screen itself.)

Assay [6] is described as follows: qHTS assay for measurement of the activity of small molecule inhibitors on Zika virus induced Caspase-3 activity in human iPSC derived neural progenitor cells (hNPCs) (AID 1224857; active means well fitted curve in the direction sought with a large enough effect; an effect the other way counts as inactive or inconclusive; further: nearly all actives have a fitted effect of over 65% in size; further: potency means the concentration at half of the fitted maximal effect). Put shortly: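 Cells were plated at 350 per well and grown 16 to 20 hours. Compound pretreatment lasted one hour, after which ZIKV (2 FFU/cell) was added for 6 hours. Percent inhibition was normalized between uninfected and infected controls.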

The nature of assay [7]: qHTS assay for measurement of the activity of small molecule inhibitors on Zika virus induced Caspase-3 activity in human astrocytoma cells (AID 1224859; active means well fitted curve in the direction sought with a large enough effect; an effect the other way counts as inactive or inconclusive;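 further: plate controls were ZIKV-infected untreated cells for no effect and uninfected cells for full effect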). The method in brief: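 Percent inhibition of virus-induced caspase-3/7 signal is calculated against uninfected and ZIKV-infected control cells. Cells are SNB-19, infected at 2 FFU/cell for 6 h after 1 h compound exposure.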

Assay [8] is described as follows: qHTS Screen of the MIPE 4.0 Collection Against Ewings Sarcoma (TC32) (AID 1259256; active means well fitted curve in the direction sought with a large enough effect; an effect the other way counts as inactive or inconclusive; further: nearly all actives have a fitted effect of over 45% in size; further: potency means the concentration at half of the fitted maximal effect). The method in brief:
(§2)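 Here, cells in 5% FBS RPMI were exposed for two days (48 h) to compound dilutions added four hours after plating. ATP-based CellTiter-Glo luminescence measured viability, normalized to vehicle and no-cell blanks.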

Assay [9] can be described thus: qHTS profiling for inhibitors of Plasmodium falciparum (HB3) proliferation (AID 743324; active means well fitted curve in the direction sought with a large enough effect; an effect the other way counts as inactive or inconclusive;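 further: 100% = DMSO vehicle wells and 0% = artemisinin-treated control wells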). The following applies: Plasmodium falciparum HB3 blood-stage proliferation; at 28.7 µM (top of the series) unless noted. Put shortly: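 P. falciparum HB3 grown in erythrocytes (0.3% parasitemia, 2.5% hematocrit final) with compound for 72 h at 37 C, 5% CO2. Parasite DNA detected by SYBR Green after saponin/triton lysis overnight; normalized to 0.29 uM artemisinin and DMSO.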

The nature of assay [10]: qHTS profiling of the MIPE4 collection as inhibitors of Plasmodium falciparum (HB3) proliferation (AID 743347).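 Further: plate controls were DMSO vehicle wells for no effect and artemisinin wells for full effect.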 The following applies: P. falciparum HB3 in erythrocytes, SYBR Green DNA, 72 h; at 28.5 µM unless noted. The method in brief: as §1
Assay [11] can be described thus: qHTS Screen of the MIPE 4.0 Collection Against Ewings Sarcoma (TC71) (AID 1259253; active means well fitted curve in the direction sought with a large enough effect; an effect the other way counts as inactive or inconclusive; further: potency means the concentration at half of the fitted maximal effect; nearly all actives have a fitted effect of over 40% in size). The method in brief: as §2
A short description of assay [12]: qHTS Screen of the MIPE 4.0 Collection Against Ewings Sarcoma (RDES) (AID 1259252; active means well fitted curve in the direction sought with a large enough effect; an effect the other way counts as inactive or inconclusive; further: potency means the concentration at half of the fitted maximal effect; nearly all actives have a fitted effect of over 35% in size). The method in brief: as §2
A short description of assay [13]: qHTS Screen of the MIPE 4.0 Collection Against Ewings Sarcoma (EW8) (AID 1259255; active means well fitted curve in the direction sought with a large enough effect; an effect the other way counts as inactive or inconclusive; further: potency means the concentration at half of the fitted maximal effect; nearly all actives have a fitted effect of over 35% in size). Put shortly: as §2

As to `CCN1CCC(n2cc(CNc3cc(Cl)c4ncc(C#N)c(Nc5ccc(F)c(Cl)c5)c4c3)nn2)CC1`, the parasite growth, % of DMSO control in [1] is 12.9%. Also, in [2], the parasite growth remaining, % of DMSO control (lower = more inhibition) was determined as 12.5%. Also, the parasite growth, % of control (lower = inhibition) in assay [3] was found to be 12.3%. This compound also yielded a cell viability, % of control (lower = more cytotoxic) in [4] of 35.5%. Moreover, the viability (% of control) in [5] was 36.8%. For the same compound, the Potency in assay [6] and in assay [8] was 18.7 µM (active) in each case. Besides, the Potency entry in assay [7] is “inactive”.
For `COc1ccc2nc3cc(Cl)ccc3c(Nc3cc(CN4CCCC4)c(O)c(CN4CCCC4)c3)c2n1`, in [9], the remaining proliferation (% of control), lower = more inhibition is -0.744%. The parasite growth, % of DMSO control in assay [1] came out at 7.61%. This compound also showed a parasite growth remaining, % of DMSO control (lower = more inhibition) in assay [2] of 6.47%. This compound registered a parasite growth, % of control (lower = inhibition) in assay [3] of 7.91%. The growth, % of control in assay [10] was determined as 13.2%. For the same compound, in assay [4], the cell viability, % of control (lower = more cytotoxic) is 21.4%. In assay [5], this compound registered a viability (% of control) of 8.39%. Further, the Potency result in [6] and in assay [7] was “inactive” throughout. Further, the Potency in assay [11] is 14.8 µM (active).
`COc1cc2c(cc1Cc1cccc(Cl)c1F)c(=O)c(C(=O)O)cn2[C@H](CO)C(C)C` gave a parasite growth, % of DMSO control in assay [1] of 7.9%. The compound also registered a parasite growth remaining, % of DMSO control (lower = more inhibition) in [2] of 19%. This compound also showed a parasite growth, % of control (lower = inhibition) in assay [3] of 16.6%. In assay [10], this compound showed a growth, % of control of 3.89%. In assay [4], the cell viability, % of control (lower = more cytotoxic) amounted to 19.1%. In addition, the viability (% of control) in assay [5] was 11%. Also, the Potency result in assay [6] is “inactive”. Moreover, the Potency was 26.4 µM (active) in assay [12] and 20.9 µM (active) in assay [11].
`CC(C)CNc1ccnc(NCc2csc(-c3ccccc3)n2)n1`: the remaining proliferation (% of control), lower = more inhibition in assay [9] was -0.95%. In addition, the parasite growth, % of DMSO control in assay [1] was 7.23%. For the same compound, the parasite growth remaining, % of DMSO control (lower = more inhibition) in assay [2] is 31.7%. The same compound returned a parasite growth, % of control (lower = inhibition) in assay [3] of 25%. Besides, the growth, % of control in assay [10] came to 10.6%. In [4], this compound displayed a cell viability, % of control (lower = more cytotoxic) of 74.3%. Also, the viability (% of control) in [5] came out at 5.31%. Besides, the Potency entry in assay [6] was “inactive”. The Potency in assay [11] was 9.35 µM (active); in assay [13], 18.7 µM (active); in assay [8] it was 14.8 µM (active).
As to `CNC(=O)c1c(-c2ccc(F)cc2)oc2cc(N(CCO)S(C)(=O)=O)c(C3CC3)cc12`, the parasite growth, % of DMSO control in [1] was 4.82%. This compound had a parasite growth remaining, % of DMSO control (lower = more inhibition) in assay [2] of 10.4%. Also, the parasite growth, % of control (lower = inhibition) in assay [3] came out at 14.1%. This compound also had a cell viability, % of control (lower = more cytotoxic) in assay [4] of 64.5%. In assay [5], this compound displayed a viability (% of control) of 8.15%. Further, the Potency entry in assay [7] and in assay [8] was “inactive” throughout. In addition, the Potency in [12] was 18.7 µM (active).
Compound `CC1(C)CC(=O)c2c(C(F)(F)F)nn(-c3ccc(C(N)=O)c(NC4CCC(O)CC4)c3)c2C1` (stereo unspecified) gave a parasite growth, % of DMSO control in [1] of 5.39%. This compound also displayed a parasite growth remaining, % of DMSO control (lower = more inhibition) in assay [2] of 8.63%. In assay [3], this compound yielded a parasite growth, % of control (lower = inhibition) of 13%. This compound also came in with a growth, % of control in [10] of 3.53%. For the same compound, the cell viability, % of control (lower = more cytotoxic) in assay [4] was found to be 8.13%. For the same compound, in assay [5], the viability (% of control) was found to be 13.5%. In addition, in [7], the Potency result was “inactive”. In addition, the Potency in assay [11] is 0.0935 µM (active); in assay [13], 0.148 µM (active); in assay [8], 0.0833 µM (active).
